From PubChem BioAssay (EPA / NIEHS) come the findings set out here.

Active and inactive are the calls of the source. Rule for the calls: active = hit-call score of the fitted dose curve at least 0.9, where 1 is the maximum; inactive = score below 0.9.

Broadly, the AC50 is the concentration at which the activity in the assay is half-maximal.

Read-out in test [1]: Human Leukocyte Antigen - DR isotype (HLADR), HLA-DRA (gene 3122)
Nature of the test: BSK_3C_HLADR: BioMAP Diversity Plus: 3C Assay for Human Leukocyte Antigen - DR isotype (HLADR) Biomarker Activity (AID 2283019). To be noted: primary human endothelial cells (HUVEC); actives raise or lower the signal. An outline of the steps: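 ELISA readout of surface HLA-DR on human umbilical vein endothelium, taken 24 h after chemical treatment. Gain- and loss-of-signal were both fitted relative to DMSO.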

A short description of test [2]: BSK_3C_Vis: BioMAP Diversity Plus: 3C Assay for Morphology Visualization (AID 2283025).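 For AC50: light microscopy image of cell morphology used as background control.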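 Note: fitted both ways so gain or loss versus DMSO counts.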 Conditions: primary human endothelial cells (HUVEC). In outline:
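Chemicals were added to primary human umbilical vein endothelium, cells were incubated 24 h, and morphology was then visualized by light microscopy. Gain or loss of signal was fitted bidirectionally relative to DMSO.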

Read-out in test [3]: Human Leukocyte Antigen - DR isotype (HLADR), HLA-DRA (gene 3122)
Nature of the test: BSK_BE3C_HLADR: BioMAP Diversity Plus: BE3C Assay for Human Leukocyte Antigen - DR isotype (HLADR) Biomarker Activity (AID 2283032). To be noted: primary human bronchial epithelial cells; actives raise or lower the signal. In outline:
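ELISA read-out of HLA-DR on human lung bronchial epithelial primary cells, measured 24 h post-dosing. Both increases and decreases were scored relative to DMSO vehicle.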

Read-out in test [4]: Interleukin-8 (IL8), CXCL8 (gene 3576)
Nature of the test: BSK_CASM3C_IL8: BioMAP Diversity Plus: CASM3C Assay for Interleukin-8 (IL8) Biomarker Activity (AID 2283042).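 Note: IL-8 protein level quantified by ELISA.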 Conditions: primary human coronary artery smooth muscle cells; actives raise or lower the signal.

Read-out in test [5]: Monokine induced gamma interferon (MIG), CXCL9 (gene 4283)
The experiment in a line: BSK_CASM3C_MIG: BioMAP Diversity Plus: CASM3C Assay for Monokine induced gamma interferon (MIG) Biomarker Activity (AID 2283048).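 Note: MIG protein level measured by ELISA.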 Conditions: primary human coronary artery smooth muscle cells; actives raise or lower the signal.

Read-out in test [6]: Urokinase-type plasminogen activator receptor (uPAR), PLAUR (gene 5329)
The experiment in a line: BSK_CASM3C_uPAR: BioMAP Diversity Plus: CASM3C Assay for Urokinase-type plasminogen activator receptor (uPAR) Biomarker Activity (AID 2283054).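 Note: cell-surface uPAR protein level quantified by ELISA.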 Conditions: primary human coronary artery smooth muscle cells; actives raise or lower the signal.

Read-out in test [7]: Intercellular Adhesion Molecule 1 (ICAM1), ICAM1 (gene 3383)
The experiment in a line: BSK_KF3CT_ICAM1: BioMAP Diversity Plus: KF3CT Assay for Intercellular Adhesion Molecule 1 (ICAM1) Biomarker Activity (AID 2283067). Conditions: primary human keratinocytes with fibroblasts; actives raise or lower the signal. An outline of the steps:
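ICAM-1 levels are measured by ELISA 24 h after dosing a primary human co-culture of keratinocytes and foreskin fibroblasts. Activity in either direction is fitted relative to DMSO vehicle.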

Read-out in test [8]: Macrophage colony-stimulating factor (MCSF), CSF1 (gene 1435)
Nature of the test: BSK_LPS_MCSF: BioMAP Diversity Plus: LPS Assay for Macrophage colony-stimulating factor (MCSF) Biomarker Activity (AID 2283083). Conditions: primary human HUVEC with PBMC; actives raise or lower the signal. An outline of the steps:
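ELISA readout of M-CSF after 24 h compound exposure in a human endothelial/PBMC co-culture. Activity, in either direction, is fitted relative to DMSO vehicle.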

Read-out in test [9]: Tissue Factor, F3 (gene 2152)
Nature of the test: BSK_LPS_TissueFactor: BioMAP Diversity Plus: LPS Assay for Tissue Factor Biomarker Activity (AID 2283084). Conditions: primary human HUVEC with PBMC; actives raise or lower the signal. In outline: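 ELISA signal for cell-surface Tissue Factor (CD142) was read 24 h after compound dosing of an LPS-stimulated human endothelial–PBMC primary co-culture. Gain or loss of signal was scored relative to DMSO.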

Read-out in test [10]: Vascular cell adhesion molecule 1 (VCAM1), VCAM1 (gene 7412)
Nature of the test: BSK_LPS_VCAM1: BioMAP Diversity Plus: LPS Assay for Vascular cell adhesion molecule 1 (VCAM1) Biomarker Activity (AID 2283086). Conditions: primary human HUVEC with PBMC; actives raise or lower the signal. In outline: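 HUVEC + PBMC co-culture, LPS system; compound 24 h; VCAM-1 by ELISA; bidirectional fit vs DMSO control; parallel SRB (0.1%, TCA-fixed, 560 nm) for cytotoxicity.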

Read-out in test [11]: CD40, CD40 (gene 958)
The experiment in a line: BSK_SAg_CD40: BioMAP Diversity Plus: SAg Assay for CD40 Biomarker Activity (AID 2283088). Conditions: primary human HUVEC with PBMC; actives raise or lower the signal. In outline:
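Compounds were dosed onto a human primary endothelial–PBMC co-culture, and after 24 h CD40 was quantified by ELISA using a fluorescence signal. Activity in either direction was fitted relative to DMSO.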

Read-out in test [12]: Monocyte Chemoattractant Protein-1 (MCP1), CCL2 (gene 6347)
Nature of the test: BSK_SAg_MCP1: BioMAP Diversity Plus: SAg Assay for Monocyte Chemoattractant Protein-1 (MCP1) Biomarker Activity (AID 2283090). To be noted: primary human HUVEC with PBMC; actives raise or lower the signal. An outline of the steps: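 MCP-1 levels in the endothelial–PBMC SAg co-culture were quantified by ELISA at 24 h post-dosing; both increases and decreases versus DMSO scored. Cytotoxicity monitored by SRB total protein in parallel cultures.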

Read-out in test [13]: Monokine induced gamma interferon (MIG), CXCL9 (gene 4283)
The experiment in a line: BSK_SAg_MIG: BioMAP Diversity Plus: SAg Assay for Monokine induced gamma interferon (MIG) Biomarker Activity (AID 2283092). To be noted: primary human HUVEC with PBMC; actives raise or lower the signal. An outline of the steps: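 Endothelial cells and PBMC were co-cultured, exposed to test chemicals, and sampled 24 h later. MIG was measured by ELISA, and responses were fitted in both directions relative to DMSO.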

Read-out in test [14]: Interleukin-8 (IL8), CXCL8 (gene 3576)
Nature of the test: BSK_SAg_IL8: BioMAP Diversity Plus: SAg Assay for Interleukin-8 (IL8) Biomarker Activity (AID 2283094). To be noted: primary human HUVEC with PBMC; actives raise or lower the signal. In outline:
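ELISA read-out of IL-8 in a primary human vascular co-culture (umbilical vein endothelium plus PBMC), taken 24 h after compound addition. Values derive from bidirectional fits against DMSO negative controls.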

Test [15] can be described thus: BSK_SAg_Proliferation: Cell Proliferation Assessment in the BioMAP Diversity Plus: SAg Assay (AID 2283095).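 Note: relative cell number as total protein by SRB absorbance in sub-confluent culture.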 To be noted: primary human HUVEC with PBMC. An outline of the steps: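 Cells (endothelium plus PBMC, human primary) were dosed with chemical, cultured 96 h, fixed in 10% TCA and stained with 0.1% SRB. Absorbance at 560 nm gave relative protein, fitted bidirectionally relative to DMSO.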

Test [16] can be described thus: BSK_BT_Bcell_Proliferation: Viability Assessment in the BioMAP Diversity Plus: BT Assay for B cell Proliferation (AID 2284227). Conditions: primary human B cells with PBMC. In outline: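 Read-out is absorbance at 560 nm from sulforhodamine B staining of total protein, reflecting relative cell numbers in a human B cell and PBMC co-culture after 72 h of chemical exposure. Values were referenced to DMSO.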

Read-out in test [17]: Interleukin 17A (IL17A), IL17A (gene 3605)
The experiment in a line: BSK_BT_xIL17A: BioMAP Diversity Plus: BT Assay for Interleukin 17A (IL17A) Biomarker Activity (AID 2284229). To be noted: primary human B cells with PBMC. In outline:
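Secreted IL-17A was the measured endpoint, read by Luminex xMAP multiplex in supernatants of a human B cell/PBMC co-culture harvested 24 h after chemical dosing. Signal increase relative to DMSO defined activity.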

Read-out in test [18]: Collagen III, COL3A1 (gene 1281)
Nature of the test: BSK_MyoF_CollagenIII: BioMAP Diversity Plus: MyoF Assay for Collagen III Biomarker Activity (AID 2284239). To be noted: primary human lung fibroblasts. An outline of the steps: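 ELISA read-out of collagen III from human lung fibroblasts after 24 h of chemical treatment. The DMSO control served as negative control and baseline, with values fitted in the positive direction.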

Read-out in test [19]: Interleukin 2 (IL2), IL2 (gene 3558)
The experiment in a line: BSK_BT_xIL2: BioMAP Diversity Plus: BT Assay for Interleukin 2 (IL2) Biomarker Activity (AID 2284245). To be noted: primary human B cells with PBMC. In outline:
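B cell + PBMC co-culture (human primary), compound added, 24 h incubation; secreted IL-2 measured multiplexed on Luminex xMAP; gain-of-signal fit vs DMSO.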

Read-out in test [20]: Matrix Metallopeptidase 1 (MMP1), MMP1 (gene 4312)
The experiment in a line: BSK_MyoF_MMP1: BioMAP Diversity Plus: MyoF Assay for Matrix Metallopeptidase 1 (MMP1) Biomarker Activity (AID 2284268). Conditions: primary human lung fibroblasts. An outline of the steps: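 Lung fibroblast cultures were dosed with test chemicals and, after 24 h, MMP1 levels were measured by ELISA; responses were referenced to DMSO and analysed for increases.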

Consider `Clc1ccc(-c2ccccc2)cc1`, for which the outcome in test [1], in [2], in test [3], in [4], in test [5] and in [6] was inactive. The result in test [7], in test [8], in test [9], in test [10], in test [11] and in test [12] was inactive. Further, the outcome in test [13], in test [14], in [15], in [16], in test [17] and in test [18] was inactive. Further, the outcome in [19] and in test [20] was inactive.

Turning to `COC(C)(C)CCC[C@H](C)C/C=C/C(C)=C/C(=O)OC(C)C`, the AC50 in [1] was 28.3 µM (active); in test [2] it was 37.4 µM (active); in test [3] it was 18.5 µM (active); in [5] it was 29.9 µM (active); in test [6], 31.2 µM (active); in test [8] it was 20.5 µM (active). Further, the AC50 in test [9] is 26.8 µM (active); in [10], 27.4 µM (active); in [11], 26.8 µM (active); in [12], 20 µM (active); in [15], 28.6 µM (active); in test [16], 28.8 µM (active). The AC50 is 13.4 µM (active) in [17], 28.4 µM (active) in test [19] and 26.9 µM (active) in test [20]. The outcome in test [4], in test [7], in test [13], in test [14] and in [18] was inactive.

As for `CC(C)(C)C(=O)CCl`, the half-maximal activity concentration (AC50) was 20 µM (active) in test [1]; 20 µM (active) in test [3]; 20 µM (active) in test [5]; 30.4 µM (active) in test [8]; 24.3 µM (active) in test [10]; 23.1 µM (active) in test [15]. For the same compound, the result in test [2], in test [6], in [7], in test [9], in test [11] and in [12] was inactive. Moreover, the result in test [13], in test [14], in test [16], in test [17], in test [18] and in test [19] was inactive. Besides, the outcome in test [20] was inactive.
